Bioassay records (PubChem)
A selection: hits, their analogues and other compounds. The true share with any hit is near 10%.
HP1b binding inh – inhibitors of HP1-beta chromodomain binding to methylated histone tails; P83916; AlphaScreen HP1-beta / biotin-H3K9me3 peptide binding; Potency, µM (top dose mostly 114 µM), actives largely listed as inhibitors; 0.56% of 390,000 active; also: nearly all actives have a fitted effect of over 70% in size
Target sequence (P83916 whole entry, looked up): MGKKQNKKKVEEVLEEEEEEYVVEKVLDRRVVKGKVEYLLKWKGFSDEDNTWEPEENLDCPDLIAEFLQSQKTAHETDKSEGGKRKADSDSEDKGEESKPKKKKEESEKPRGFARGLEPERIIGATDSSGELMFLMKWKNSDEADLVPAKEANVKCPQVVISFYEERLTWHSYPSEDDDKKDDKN
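Compound inhibition of the preformed complex between 50 nM HP1-beta and 50 nM biotinylated H3K9me3 peptide was read by AlphaScreen. Buffer was PBS pH 7.4 with 0.01% Tween-20. Incubations ran 30 min at room temperature, with 10 ug/mL donor/acceptor beads.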
GLS inhibitor – inhibitors of human glutaminase (GLS); O94925; GLS enzymatic activity, qHTS titration; Potency, µM (titrated, usually from 45.5 µM), usual class: inhibitors; 0.21% of 410,000 active; AID 624170
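Enzyme dispensed in phosphate buffer (45 mM, pH 8.2, 0.02% Tween-20), compounds pinned in, then 1 mM L-glutamine solution and the glutamate oxidase–HRP–Amplex Red mix added; fluorescence read immediately and again after 30 min at room temperature.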
JMJD2A Tudor inh – blocks the human JMJD2A Tudor domain; O75164; 4.4% of 390,000 active; AlphaScreen JMJD2A-Tudor / H3K4me3 peptide binding; Potency, µM (series often up to 114 µM), usual class: inhibitors; also: nearly all actives have a fitted effect of over 50% in size
BAZ2B block – BAZ2B (human) inhibition; AlphaScreen BAZ2B-H3K14Ac peptide displacement; Q9UIF8; Potency, µM (doses to about 114 µM), usual class: inhibitors; 4.4% of 360,000 active; also: nearly all actives have a fitted effect of over 60% in size
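BAZ2B (50 nM) with biotin-H3(5-23)K14Ac peptide (50 nM) in PBS pH 7.4, 0.01% Tween-20, preformed 30 min, then compound 30 min at room temperature; top concentration 110uM. AlphaScreen streptavidin donor/nickel chelate acceptor beads (10 ug/mL final), 20 min dark, signal read.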
G9a inh – blocks human histone lysine methyltransferase G9a; G9a H3K9 monomethylation, AlphaScreen, 2 h; Potency, µM (series often up to 102 µM), usual class: inhibitors; 8.8% of 350,000 active; AID 504332; also: nearly all actives have a fitted effect of over 75% in size
Target sequence (Q96KQ7 913-1193 limits assumed): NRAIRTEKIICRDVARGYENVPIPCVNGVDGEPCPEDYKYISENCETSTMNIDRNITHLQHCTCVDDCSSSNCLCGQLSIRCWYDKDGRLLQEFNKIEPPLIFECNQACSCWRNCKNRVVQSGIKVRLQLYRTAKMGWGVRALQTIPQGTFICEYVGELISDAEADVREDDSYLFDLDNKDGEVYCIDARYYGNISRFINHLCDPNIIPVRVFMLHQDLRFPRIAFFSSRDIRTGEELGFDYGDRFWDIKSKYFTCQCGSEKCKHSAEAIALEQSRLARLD
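AlphaScreen detection with an anti-monomethyl H3K9 antibody quantified product after a 2 h room-temperature reaction containing 500 nM biotinylated H3K9 peptide, 20 µM SAM and 20 nM enzyme, which had been preincubated 15 min with compound.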
Numbers stand for hits; . = inactive; ? = inconclusive; / = no result shown; ! = repeats disagree; [ ] = another dose, or the depositor's remark. Calls follow the shape of the dose curve; as a rule, active = well fitted curve in the direction sought with a large enough effect; inconclusive = small, poorly fitted or top-dose-only effect, or another doubt; inactive = no such curve, though single readings can be large; an effect the other way counts as inactive or inconclusive.

SMILES | HP1b binding inh | GLS inhibitor | JMJD2A Tudor inh | BAZ2B block | G9a inh
O=C1NC(=O)N(Cc2ccccc2Cl)C(=O)/C1=C/c1cccs1 | . | . | . | / | 11µM
O=C1NC(=O)C(=Cc2ccc(-c3ccc(F)cc3O)o2)C(=O)N1 | . | . | ? | 56.2µM | 7.08µM
COc1ccc(C(CC(=O)c2ccc3c(c2)OCO3)c2c(O)c3ccccc3oc2=O)cc1OC (centres undefined) | / | . | / | / | /
O=c1[nH]c2ccccc2n1C1CCN(CCCC(c2ccc(F)cc2)c2ccc(F)cc2)CC1 | ? | . | 39.8µM | ? | .[12.7 µM]
CC[C@@H](CO)NC(=O)[C@@H]1C=C2c3cccc4c3c(cn4C)C[C@H]2N(C)C1 | . | . | . | ? | 6.3µM!
CCCn1c(=O)c2[nH]c(C3CCCC3)nc2n(CCCOC(=O)c2ccc(S(=O)(=O)F)cc2)c1=O | / | / | / | / | .
Cc1cccc(C)c1OCc1n[nH]c(=S)n1N | . | . | 18µM | ? | 1.8µM
Cc1c(O)c(=O)ccn1C | . | . | 16µM | 45µM | 1.6µM!
CC1Oc2cc3c(-c4c(O)cc(O)c5c(O)c6c(cc45)OC(C)C(C)C6=O)c(O)cc(O)c3c(O)c2C(=O)C1C (centres undefined) | ? | 7.9µM | 45µM | 32µM | 13µM
CCOC(=O)[C@]12Cc3cc(N(C)C)ccc3[C@H]1N(Cc1ccccc1)C(=O)c1ccccc12 | . | . | 16µM | / | /
C[C@H]1C(=O)O[C@@H]2CCN3CC=C(COC(=O)[C@@](C)(O)[C@@]1(C)O)[C@H]23 | / | / | / | / | .[21.5 µM]
Cc1cc(O)c2c(c1)C(=O)c1cc(O)cc(O)c1C2=O | ? | . | 45µM | / | 1.7µM
COC(=O)C1=C(c2cc3ccccc3o2)C[C@@H]2CC[C@H]1N2C(=O)NCCCOC(C)C | . | . | . | / | /
Cc1ccc2nc(NC(=O)c3cccn(Cc4ccc(Cl)cc4)c3=O)sc2c1 | . | . | . | . | .
Cn1c(O)c(N=Nc2ccc(S(=O)(=O)N3CCOCC3)cc2)c(=O)n(C)c1=O | . | . | . | . | ?
O=C1NC(=O)N(c2ccc3c(c2)OCO3)C(=O)/C1=C/c1ccsc1 | . | . | . | . | ?
Cc1cc(=O)n(-c2ccccc2)n1-c1ccccc1 | . | . | . | . | .
CCC(CO)NC(=O)C1C=C2c3cccc4[nH]cc(c34)CC2N(C)C1 (centres undefined) | . | . | . | . | ?
COc1ccc2[nH]cc(CCN)c2c1 | . | . | 50µM | ? | .
CC1(C)OC(c2ccccc2)=C/C(=C/C=C2C(=O)NC(=O)NC2=O)O1 | . | . | . | . | 35µM
CC1(C)N(O)C2CCCCC2N1O (centres undefined) | . | . | 2.82µM | . | 8.91µM
COC(=O)c1c(C)[nH]c(C(=O)C(C)[N+]23CCN(CC2)CC3)c1C (centres undefined) | . | . | . | . | .
CCOC(=O)N(C)c1ccc(C(O)(C(=O)OC)C(F)(F)F)cc1 (centres undefined) | . | . | . | . | .
COc1ccc(NP2(=O)NCCCN2)cc1 | . | . | . | / | /
Cn1c(O)c(/C=N/NC(=O)c2ccncc2)c(=O)n(C)c1=S | . | . | ? | ? | .[12.7 µM]
SMILES | HP1b binding inh | GLS inhibitor | JMJD2A Tudor inh | BAZ2B block | G9a inh
O=C(N/N=C\C1C(=O)NC(=S)N(c2ccccc2)C1=O)c1ccc(O)cc1 (centres undefined) | . | . | 79.4µM | 25.1µM | 8.91µM
O=C1NC(=S)N(c2ccc(F)cc2)C(=O)/C1=C\c1ccoc1 | 5.6µM | . | 3.2µM | 14µM | 7.9µM
COc1cc(/C=C2\C(=O)NC(=O)N(c3ccccc3)C2=O)c([N+](=O)[O-])cc1OC | . | . | . | . | 10µM
O=P(C(Cl)Cl)(N1CCCCC1)N1CCCCC1 | / | . | . | . | .
CC1CCN(C(CC(=O)c2ccccc2)C(=O)c2ccccc2)CC1 (centres undefined) | ? | ? | 20µM | / | /
COC(=O)C1C=C2c3cccc4[nH]cc(c34)CC2N(C)C1 (centres undefined) | / | / | / | 40µM | ?
C[C@]12CC[C@H](O)C[C@H]1CCC1C2CC[C@]2(C)[C@@H](c3ccc(=O)oc3)C[C@H]3O[C@]132 (some centres undefined) | / | . | / | / | .[12.7 µM]
O=C(O)c1cccc2nc3ccccc3nc12 | . | . | . | . | 40µM
Cc1ccc(-c2nnc(C)c(N3CCCC3)n2)cc1 | . | . | . | . | .
N#C/C(=C\c1ccc(O)c(O)c1)C(=O)NCCCNC(=O)/C(C#N)=C/c1ccc(O)c(O)c1 | / | / | / | / | 1.68µM
N#Cc1c(/N=C/c2c(O)n(Cc3ccco3)c(=O)[nH]c2=O)sc2c1CCCC2 | . | . | 79µM | ? | .[0.0925 µM]
O=C1NC(=O)N(Cc2ccc(F)cc2)C(=O)/C1=C/c1cccs1 | . | . | . | 79µM | 4µM
COc1cc(N2CCOCC2)ccc1/C=C1\C(=O)NC(=O)N(Cc2ccc3c(c2)OCO3)C1=O | . | . | . | ? | 39.8µM
Cc1cc(C)cc(NC(=O)Cn2c(=O)oc3cc(S(=O)(=O)N4CC(C)CC(C)C4)ccc32)c1 (centres undefined) | . | . | . | . | ?
O=C1NC(=O)C(=Cc2coc3ccc(O)cc3c2=O)C(=O)N1 | . | . | . | ? | /
Cc1ccc(S(=O)(=O)N2Cc3ccccc3-n3nncc3C2)cc1 | . | . | . | / | /
O=[N+]([O-])c1ccc(Nc2ccccc2)cc1 | . | . | . | . | .
CC(C)N1C(=O)CC2(CC[N+](C)(CCOC(=O)C(O)(c3ccccc3)c3ccccc3)CC2)C1=O (centres undefined) | . | . | . | . | 39.8µM
COc1cc(N2CCOCC2)ccc1/C=C1\C(=O)NC(=O)N(Cc2cccs2)C1=O | . | . | . | . | 31.6µM
Clc1ccc(C(OCCN2CCCCC2)c2ccccc2)cc1 (centres undefined) | . | . | . | . | .[2.33 µM]
CCOC(=O)c1ccc(NC(=O)c2sc3nc4c(cc3c2N)N2CCC4CC2)cc1 | . | . | . | . | .
Cc1ccc(N)c(C(=O)c2ccc(Br)cc2)c1 | ? | . | 28.2µM | 39.8µM | 15.8µM
Cn1c(O)c(/C=N/NC(=O)c2ccncc2)c(=O)[nH]c1=S | . | . | 79.4µM | . | /
O=C(Nc1ccc(Cl)cc1C(=O)c1ccccc1)c1ccccc1 | . | . | . | . | .
CCCCn1c(O)c(/C=N/NC(=O)c2ccncc2)c(=O)[nH]c1=S | . | . | . | 79.4µM | .
CNc1ccc2nc3ccccc3[n+](C)c2c1 | ? | . | . | 35µM | .[2.33 µM]
Nc1ccc(N)cc1 | / | . | / | / | 13µM
Nn1c(COc2ccc(Cl)cc2)n[nH]c1=S | . | . | 32µM | . | 1.8µM
COc1ccc(NP(=O)(Nc2ccc(OC)cc2)Oc2ccccc2)cc1 | . | . | . | . | .
O=S(=O)(c1ccccc1)N1CCCCC1c1cccnc1 (centres undefined) | . | . | . | . | .[12.7 µM]
